Experimental data reported in PubChem BioAssay AID1569 (National Center for Advancing Translational Sciences (NCATS), 2009).
Records with an inconclusive call do not appear. The source made the active and inactive calls. Calls come from the whole dose curve; as a rule, active = well fitted inhibition curve with a large enough effect; inconclusive = small, poorly fitted or top-dose-only effect, or effect the other way, or another doubt; inactive = no such curve, though single readings can be large or run the other way.

Test: Confirmation Concentration-Response Assay for lipid storage modulators; note: nearly all actives have a fitted effect of over 80% in size
Details: Drosophila S3 cells, lipid droplet BODIPY/CellTracker ratio, 18-24 h; series mostly up to 46.1 µM
Procedure, shortened: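 Cells at 5,000/well received compound as a titration plus oleic acid (added as 400 uM solution) and were incubated 18–24 h at 24 °C. BODIPY 493/503 lipid signal and CellTracker Red cell count were read by 488-nm laser-scanning cytometry. Activity was normalised to 20 uM Triacsin C.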
Potency is the fitted concentration of half-maximal effect.

| SMILES | Potency |
| --- | --- |
| COc1ccc(CCNC(=O)c2ccc(N(C)S(=O)(=O)c3ccc(C)cc3)cc2)cc1OC | 14.1 µM (active) |
| COc1cccc(C(=O)O[C@H]2[C@H](C)NS(=O)(=O)[C@H]3C[C@@H]4C=C[C@]23O4)c1 | inactive |
| CCCCNc1cc(C)nc(NCc2ccccc2)n1 | 7.91 µM (active) |
| O=C(Nc1ccc(S(=O)(=O)N2CCCC2)cc1)c1ccc(CN2CCc3ccccc3C2)cc1 | 14.1 µM (active) |
| Cc1cc(C)c(Cc2c(C)nc3c(C(=O)NCc4ccco4)cnn3c2C)c(C)c1 | 7.05 µM (active) |
| CC(=O)N1CCN(C(=O)C2(NC(=O)Nc3ccc(C)cc3)CCCCC2)CC1 | inactive |
| COc1ccc(CCNC(=O)CSc2nnc(CNc3ccc(Cl)cc3)o2)cc1OC | inactive |
| CCOC(=O)C1CCN(C(=O)C2(NC(=O)Nc3ccc(F)cc3F)CCCCC2)CC1 | 1.77 µM (active) |
| CC(C)OC(=O)c1cc2c(ccn2C)n1CC(=O)N(Cc1ccccc1)c1ccccc1 | 1.77 µM (active) |
| CCOc1ccc(OCC)c(NC(=O)C2CCN(S(=O)(=O)c3c(C)noc3C)CC2)c1 | 0.996 µM (active) |
| CCOc1ccc(CCNC(=O)Cn2cccc2C(=O)c2ccccc2C)cc1OCC | 4.99 µM (active) |
| COc1ccc(Cl)cc1NC(=O)CN(C)C(=O)CCCc1c[nH]c2ccccc12 | 22.3 µM (active) |
| Cc1ccccc1NC(=O)NC1(C(=O)N2CCC(O)CC2)CCCCC1 | inactive |
| O=C(NCc1cccnc1)Nc1cc(Cl)cc(Cl)c1 | inactive |
| COc1ccc(/C=C(\NC(=O)c2cccs2)C(=O)Nc2ccccc2C)cc1OC | 0.177 µM (active) |
| Cc1cc(N2CCCC2=O)cc(C)c1S(=O)(=O)NCCOc1ccc(C(C)(C)C)cc1 | 3.97 µM (active) |
| CCOc1ccc(CCNC(=O)Cn2cccc2C(=O)c2ccccc2)cc1OCC | 7.91 µM (active) |
| CNC(=O)c1sc2nc(-c3ccc(OC)cc3)cn2c1C | 15.8 µM (active) |

| SMILES | Potency |
| --- | --- |
| COc1ccc(CCn2ccc(O)c(Cc3c(F)cccc3Cl)c2=O)cc1OC | 0.434 µM (active) |
| Cc1cccc(-n2ncc3c2CCCC3NC(=O)Cc2c(C)noc2C)c1C (stereo unspecified) | 14.1 µM (active) |
| COc1ccc2oc(C(=O)OCC(=O)NCCc3ccc(S(N)(=O)=O)cc3)c(C)c2c1 | 4.99 µM (active) |
| COc1ccc(CCNC(=O)COc2ccc(S(=O)(=O)NC3CCCCC3)cc2Cl)cc1OC | 3.97 µM (active) |
| COc1ccc(CCNC(=O)c2ccccc2-c2ccccc2C(=O)O)cc1OC | inactive |
| CC1CCCCN1c1ccc(N)cc1C(N)=O (stereo unspecified) | inactive |
| CSCC(=O)NC1CCCc2c1cnn2-c1cc(F)cc(F)c1 (stereo unspecified) | 2.5 µM (active) |
| COc1ccc(CCNC(=O)CCC(=O)c2cccs2)cc1OC | inactive |
| COc1ccc(CCNC(=O)c2cc3sc(Cl)cc3n2C)cc1OC | inactive |
| CN(Cc1cccc(F)c1)C(=O)c1ccc2c(=O)n3c(nc2c1)CCC3 | inactive |
| CCOc1ccc(CCNC(=O)c2cc3sccc3n2CC)cc1OCC | 0.199 µM (active) |
| CCOc1ccc(CCNC(=O)COC(=O)C2CCN(c3ccc(C(F)(F)F)cn3)CC2)cc1OCC | inactive |
| CCCOc1ccc2oc(=O)c3c(c2c1)CCCN3C(=O)CN1CCN(C(=O)c2ccco2)CC1 | 1.99 µM (active) |
| CCOc1ccc(CCNC(=O)COC(=O)/C=C/c2ccc(OCC#N)c(OC)c2)cc1OCC | 3.15 µM (active) |
| COc1ccc(CCNC(=O)CSc2nc(O)cc(=O)[nH]2)cc1OC | inactive |
| c1ccc(-c2cnn3c(-c4ccccc4)c(-c4ccccc4)nc3n2)cc1 | 3.15 µM (active) |
| COc1ccccc1C(=O)O[C@H]1[C@H](Cc2ccccc2)NS(=O)(=O)[C@H]2C[C@@H]3C=C[C@]12O3 | 8.88 µM (active) |
| CCOC(=O)C1CCN(C(=O)C2(NC(=O)Nc3ccccc3C)CCCCC2)CC1 | 2.5 µM (active) |
